Results as given in PubChem BioAssay.
Active and inactive are the calls of the source. Unless noted, how the calls were made is not given here.

Columns and labels:
[1] = compounds binding Alexa647 anti-His antibody – biochemical, small-molecule microarray, 635 nm fluorescence, artefact control for SMM control protein annotation, primary screen (AID 1128); conditions: higher = more signal;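 further: score merges feature fluorescence with signal-to-noise for each printed compound spot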
[2] = tested on: Human papillomavirus type 1a E7 protein (residues 1-88); assay: HPV1a E7 small-molecule binders, primary screen, biochemical, small-molecule microarray, residues 1-88, 635 nm (AID 1129); conditions: small-molecule microarray binding, fluorescence 635 nm; higher = more signal
[3] = target: Focal adhesion kinase 1 (Homo sapiens) (UniProt Q05397); assay: PTK2 protein binding on printed compound slides – biochemical, small-molecule microarray, 635/667 nm fluorescence, BSA, DTT, primary screen (AID 1130); conditions: 635 nm fluorescence, higher = more signal;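 further: composite of spot emission at 667 nm and signal to noise over triplicate slides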
[4] = tested on: Fibrinogen (Alexa647-labelled); assay: Alexa647-fibrinogen binding to printed small molecules – biochemical, small-molecule microarray, 635/667 nm fluorescence, artefact control for SMM control-protein annotation, profiling panel (AID 1131); conditions: fibrinogen-A647 binding fluorescence, higher = more signal;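 further: z-score merges 667 nm fluorescence with per-spot signal-to-noise over triplicate slides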
[5] = target: Follistatin (Homo sapiens) (UniProt P19883); assay: FST protein binding to printed compounds – biochemical, small-molecule microarray, 635/667 nm fluorescence, primary screen (AID 1132); conditions: 635 nm fluorescence, higher = more signal
[6] = target: Fibroblast growth factor 2 (Homo sapiens) (UniProt P09038); assay: basic fibroblast growth factor binding to printed compounds – biochemical, small-molecule microarray, 635/667 nm fluorescence, primary screen (AID 1133); conditions: FGF2, fluorescence 635/667, higher = more signal
[7] = JC-1 mitochondrial potential readout, lung cancer cells – cell-based, A549, JC-1 fluorescence, basal, 24 h, 100 nL, profiling panel (AID 1138); conditions: higher = more signal;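 further: A549 lung adenocarcinoma cells under basal conditions with no added stimulus; test concentration not given here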
Lefty1 = Lefty1 protein binding to printed compounds – biochemical, small-molecule microarray, 635/667 nm fluorescence, primary screen (AID 1139); conditions: fluorescence 635/667, higher = more signal
[8] = tested on: wheat germ agglutinin (Triticum aestivum), Alexa647-labelled; assay: Alexa647-WGA lectin binding to printed small molecules – biochemical, small-molecule microarray, 635/667 nm fluorescence, artefact control for SMM control-protein annotation, profiling panel (AID 1140); conditions: WGA-A647 binding, 635 nm fluorescence, higher = more signal;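 further: score merges 667 nm feature emission with signal to noise over triplicate slides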
[9] = target: Luciferin 4-monooxygenase (Photinus pyralis) (UniProt P08659); assay: inhibition of purified Photinus pyralis luciferase – biochemical, luminescence, purified enzyme, 2006 set, primary screen (AID 1141); conditions: purified firefly luciferase, SteadyGlo luminescence, 30 min; higher = more signal, called active from +8 up or from −8 down;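 further: cell-free assay with purified firefly luciferase at 100 ng per well in PBS; test concentration not given here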
[10] = tested on: Wnt5a (protein binding on small-molecule microarray); assay: small molecules binding Wnt5a protein – biophysical, small-molecule microarray, 635/667 nm fluorescence, primary screen (AID 1142); conditions: 635 nm fluorescence, higher = more signal;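 further: fluorescence read at 667 nm with signal to noise per printed feature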
[11] = ATP-based viability of Huh7 replicon cells – cell-based, CellTiter-Glo luminescence, basal, 48 h, cytotoxicity control for HCV replication inhibitor project, primary screen (AID 1143); conditions: higher = more signal, called active from +8 up or from −8 down;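 further: Huh7 hepatoma cells carrying a hepatitis C replication reporter with no stimulus; test concentration not given here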
[12] = Pseudomonas biofilm growth suppression – PAO1 strain, BacTiter-Glo luminescence, LB-PBS, primary screen (AID 1144); conditions: P. aeruginosa PAO1 biofilm, 12 h, higher = more signal
[13] = basal CRE-LacZ reporter activity in PC12 – cell-based, unstimulated, primary screen (AID 1145); conditions: no forskolin, luminescence, 4.5 h, higher = more signal, called active from +8 up or from −8 down
[14] = forskolin-driven CRE-LacZ activity in PC12 – cell-based, CRE-LacZ reporter, forskolin-stimulated, primary screen (AID 1146); conditions: luminescence, 4.5 h, higher = more signal, called active from +8 up or from −8 down;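 further: PC12 cells with 6xCRE LacZ reporter stimulated by forskolin 10 µM; beta-galactosidase reporter signal reflecting CREB driven transcription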
[15] = target: Streptavidin (Streptomyces avidinii) (UniProt P22629); assay: compounds binding control protein streptavidin – biophysical, small-molecule microarray, 635/667 nm fluorescence, artefact control for SMM compound annotation, primary screen (AID 1147); conditions: higher = more signal;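 further: signal reflects streptavidin binding to arrayed compounds as a control protein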
[16] = probe aInhba binding on compound microarray – biochemical, small-molecule microarray, 635/667 nm fluorescence, primary screen (AID 1148); conditions: higher = more signal;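 further: score merges 667nm spot fluorescence with signal-to-noise for antibody binding to printed compounds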
Torsin-1A (Homo sapiens) [17] = target: Torsin-1A (Homo sapiens) (UniProt O14656); assay: TOR1A wild-type binding on microarray – cell lysate, small-molecule microarray, lysate, 635/667 nm, primary screen (AID 1149); conditions: COS7 hTOR1A-WT lysate, 635 nm fluorescence, higher = more signal
Torsin-1A (Homo sapiens) [18] = target: Torsin-1A (Homo sapiens) (UniProt O14656); assay: torsin A mutant lysate binding on microarrays – cell lysate, small-molecule microarray, COS7 lysate, 635/667 nm fluorescence, primary screen (AID 1150); conditions: COS7 hTOR1A mutant lysate, 635 nm fluorescence, higher = more signal;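 further: score pools 667 nm emission and signal to noise measuring lysate protein binding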
[19] = tested on: Sonic hedgehog protein (Shh); assay: Sonic hedgehog microarray binding compounds – biochemical, small-molecule microarray, 635/667 nm fluorescence, primary screen (AID 1151); conditions: 635 nm fluorescence, higher = more signal;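 further: Shh protein binding to compounds spotted on small-molecule microarray slides; score combines spot fluorescence intensity with signal-to-noise across triplicate slides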

Chain of Focal adhesion kinase 1 (Homo sapiens) (Q05397 whole entry, looked up): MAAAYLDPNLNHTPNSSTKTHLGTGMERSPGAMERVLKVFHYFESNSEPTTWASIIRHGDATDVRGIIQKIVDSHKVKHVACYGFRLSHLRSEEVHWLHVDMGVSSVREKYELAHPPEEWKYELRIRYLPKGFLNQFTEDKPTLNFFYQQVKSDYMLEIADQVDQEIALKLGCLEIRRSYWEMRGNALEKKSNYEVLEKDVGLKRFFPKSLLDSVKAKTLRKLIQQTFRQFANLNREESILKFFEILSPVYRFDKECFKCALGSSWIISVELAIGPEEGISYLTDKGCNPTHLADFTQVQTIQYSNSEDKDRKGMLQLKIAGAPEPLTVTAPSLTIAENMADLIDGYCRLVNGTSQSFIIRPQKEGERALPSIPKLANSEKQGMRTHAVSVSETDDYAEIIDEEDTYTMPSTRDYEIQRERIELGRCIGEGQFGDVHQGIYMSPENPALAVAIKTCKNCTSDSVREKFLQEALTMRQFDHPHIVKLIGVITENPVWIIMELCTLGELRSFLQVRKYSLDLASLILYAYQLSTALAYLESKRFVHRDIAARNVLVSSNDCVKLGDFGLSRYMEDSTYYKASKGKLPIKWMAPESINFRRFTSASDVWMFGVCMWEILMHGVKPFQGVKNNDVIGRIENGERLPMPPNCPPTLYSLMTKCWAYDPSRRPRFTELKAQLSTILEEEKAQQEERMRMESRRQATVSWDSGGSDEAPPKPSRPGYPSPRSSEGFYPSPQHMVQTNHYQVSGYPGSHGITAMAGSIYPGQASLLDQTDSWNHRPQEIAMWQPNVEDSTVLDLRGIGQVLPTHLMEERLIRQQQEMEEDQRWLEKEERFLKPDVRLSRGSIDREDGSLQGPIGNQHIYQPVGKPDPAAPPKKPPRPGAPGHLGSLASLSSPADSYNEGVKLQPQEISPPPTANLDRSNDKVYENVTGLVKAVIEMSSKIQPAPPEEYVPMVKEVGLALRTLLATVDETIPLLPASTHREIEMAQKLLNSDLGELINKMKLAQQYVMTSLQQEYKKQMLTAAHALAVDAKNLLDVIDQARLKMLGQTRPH
Chain of Fibroblast growth factor 2 (Homo sapiens) (P09038 whole entry, looked up): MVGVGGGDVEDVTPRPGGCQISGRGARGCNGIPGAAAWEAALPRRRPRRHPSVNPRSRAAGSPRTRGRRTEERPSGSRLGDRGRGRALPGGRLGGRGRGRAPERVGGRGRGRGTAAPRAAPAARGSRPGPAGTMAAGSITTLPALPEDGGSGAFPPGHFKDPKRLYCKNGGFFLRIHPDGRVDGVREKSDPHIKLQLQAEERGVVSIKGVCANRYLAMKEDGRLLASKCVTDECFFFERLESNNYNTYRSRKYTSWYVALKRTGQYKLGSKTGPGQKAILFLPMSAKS
Chain of Follistatin (Homo sapiens) (P19883 whole entry, looked up): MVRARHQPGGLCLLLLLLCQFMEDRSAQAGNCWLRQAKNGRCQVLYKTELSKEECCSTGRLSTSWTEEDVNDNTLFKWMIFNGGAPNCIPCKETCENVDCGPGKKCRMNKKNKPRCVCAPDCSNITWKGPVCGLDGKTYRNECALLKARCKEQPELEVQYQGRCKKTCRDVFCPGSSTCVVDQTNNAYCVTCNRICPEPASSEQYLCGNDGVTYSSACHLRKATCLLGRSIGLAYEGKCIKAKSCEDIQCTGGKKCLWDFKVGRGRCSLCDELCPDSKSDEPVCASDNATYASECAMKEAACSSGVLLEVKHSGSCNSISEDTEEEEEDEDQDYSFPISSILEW
Chain of Luciferin 4-monooxygenase (Photinus pyralis) (P08659 whole entry, looked up): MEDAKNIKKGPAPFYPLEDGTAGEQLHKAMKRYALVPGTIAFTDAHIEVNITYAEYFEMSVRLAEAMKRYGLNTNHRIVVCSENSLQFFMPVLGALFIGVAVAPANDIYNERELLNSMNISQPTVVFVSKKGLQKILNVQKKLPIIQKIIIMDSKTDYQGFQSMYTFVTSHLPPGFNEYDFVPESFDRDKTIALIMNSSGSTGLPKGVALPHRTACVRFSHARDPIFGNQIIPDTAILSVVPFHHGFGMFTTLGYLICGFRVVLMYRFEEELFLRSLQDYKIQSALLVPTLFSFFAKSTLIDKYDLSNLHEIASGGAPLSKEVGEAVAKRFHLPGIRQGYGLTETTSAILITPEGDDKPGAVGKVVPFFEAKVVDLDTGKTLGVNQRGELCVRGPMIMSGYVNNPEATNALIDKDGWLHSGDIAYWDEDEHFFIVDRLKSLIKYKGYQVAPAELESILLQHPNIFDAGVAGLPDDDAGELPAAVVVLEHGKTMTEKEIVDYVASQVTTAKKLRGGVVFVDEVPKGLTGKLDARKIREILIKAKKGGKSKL
Chain of Torsin-1A (Homo sapiens) (O14656 whole entry, looked up): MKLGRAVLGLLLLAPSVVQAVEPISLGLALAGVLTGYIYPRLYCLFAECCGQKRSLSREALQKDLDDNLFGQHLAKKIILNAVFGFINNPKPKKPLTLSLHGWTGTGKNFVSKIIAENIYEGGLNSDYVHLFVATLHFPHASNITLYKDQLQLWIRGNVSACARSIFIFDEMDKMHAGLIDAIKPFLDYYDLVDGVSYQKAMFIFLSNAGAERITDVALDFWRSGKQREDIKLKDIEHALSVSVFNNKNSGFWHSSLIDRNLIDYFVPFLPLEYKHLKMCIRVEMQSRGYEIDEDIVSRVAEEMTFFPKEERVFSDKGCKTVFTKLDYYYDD
Chain of Streptavidin (Streptomyces avidinii) (P22629 whole entry, looked up): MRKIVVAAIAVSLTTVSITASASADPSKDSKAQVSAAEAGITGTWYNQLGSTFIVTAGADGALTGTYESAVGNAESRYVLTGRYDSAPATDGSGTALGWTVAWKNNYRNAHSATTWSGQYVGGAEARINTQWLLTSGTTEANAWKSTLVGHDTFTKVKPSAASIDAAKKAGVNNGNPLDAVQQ

SMILES | composite z-score [1] | composite z-score [2] | composite z-score [3] | composite z-score [4] | composite z-score [5] | composite z-score [6] | z-score [7] | composite z-score (Lefty1) | composite z-score [8] | z-score [9] | composite z-score [10] | z-score [11] | z-score [12] | z-score [13] | z-score [14] | composite z-score [15] | composite z-score [16] | composite z-score (Torsin-1A (Homo sapiens) [17]) | composite z-score (Torsin-1A (Homo sapiens) [18]) | composite z-score [19]
CO[C@H]1O[C@H](CO)[C@@H](OC(=O)Nc2ccc(Br)cc2)[C@@H]2OC(=O)[C@@H](Cc3ccccc3)C/C=C/C[C@H](Cc3ccccc3)C(=O)O[C@@H]12 | 2.43 | 1.16 | 0.619 | 0.442 | 0.313 | 0.397 | 2.5 | -0.0196 | 0.424 | -1.38 (inactive) | 0.891 | -5.16 (inactive) | -0.435 (inactive) | -0.263 (inactive) | -0.396 (inactive) | -0.0062 | 0.115 | 0.048 | 0.91 | 0.0376
CC1CC/C=C\[C@H]2OC34C=CCN(C(C)C)C(=O)[C@H]3N(CCO)C(=O)[C@@H]4C2C(=O)O1 (stereo not given in full) | -0.567 | -0.724 | -0.301 | -1.41 | -1.27 | -1.03 | 0.193 | -0.445 | -0.748 | -0.886 (inactive) | -0.417 | -0.177 (inactive) | 0.591 (inactive) | -0.619 (inactive) | -0.599 (inactive) | -1.14 | -0.203 | -0.737 | -1.17 | -0.778
CC(C)C(CO)N1C(=O)[C@@H]2C3C(=O)OCCC/C=C\[C@H]3OC23C=CCN(c2ccc4ccccc4c2)C(=O)[C@@H]13 (stereo not given in full) | -0.236 | -0.696 | 0.374 | -1.62 | -0.0619 | -1.02 | 0.723 | 0.0124 | 0.562 | -0.526 (inactive) | -0.4 | -0.567 (inactive) | 1.09 (inactive) | -0.761 (inactive) | -0.137 (inactive) | -0.537 | -0.0695 | -1.83 | -0.801 | 0.41
[N-]=[N+]=Nc1ccccc1C[C@]1(C(=O)O)COC(c2ccc(OCCCO)cc2)=N1 | -0.047 | -0.914 | 0.0699 | -1.45 | -0.224 | -0.717 | -0.991 | -0.843 | 0.396 | -13.9 (active) | -0.0485 | 0.0518 (inactive) | -0.812 (inactive) | 1.18 (inactive) | -0.313 (inactive) | -0.213 | -0.0405 | -2.54 | -1.52 | -1.14
COc1ccc([Si](C)(C)[C@@H]2[C@@H](CC(=O)N3CCC[C@H]3CO)O[C@]3(C(=O)N(Cc4cccc(N5C(=O)COc6ccccc65)c4)c4ccccc43)[C@H]2C)cc1 | 1.43 | 1.21 | 0.438 | 0.711 | 0.821 | 1.22 | -0.522 | 0.984 | 1.15 | -0.23 (inactive) | 0.326 | -5.39 (inactive) | 0.425 (inactive) | 1.5 (inactive) | -0.361 (inactive) | 0.554 | -0.0494 | 0.95 | 0.938 | 1.12
CC(C)c1ccc(NN2C(C(O)c3ccc(F)cc3)C=CC3C(=O)N(c4ccccc4)C(=O)C32)cc1 (stereo not given) | 0.651 | 1.24 | 0.515 | 0.989 | 1.16 | -0.15 | -0.559 | 0.138 | 0.886 | -2.01 (inactive) | 0.306 | -0.953 (inactive) | -1.63 (inactive) | 0.812 (inactive) | 0.3 (inactive) | 1.7 | 0.324 | -0.448 | 0.0626 | -0.0155
O=C1OCCC/C=C\[C@H]2OC34C=CCN(c5ccc6ccccc6c5)C(=O)[C@H]3N(CCO)C(=O)[C@@H]4C12 (stereo not given in full) | -0.218 | -0.637 | -0.774 | -2.11 | -1.2 | -0.634 | -0.817 | -1.22 | 1.13 | 0.235 (inactive) | -0.325 | 0.43 (inactive) | 0.515 (inactive) | 0.601 (inactive) | -0.183 (inactive) | -1.2 | -0.299 | -0.427 | -0.839 | -0.59
CCOC(=O)C[C@H]1[C@H](OC(=O)c2ccc(C(=O)c3ccccc3)cc2)[C@@H](NC(=O)CC(C)C)c2cc(OCCCO)ccc2N1C(=O)c1ccccc1 | 0.152 | 1.11 | 0.188 | 0.965 | 0.839 | 0.609 | 1.63 | 1.26 | 0.227 | -0.675 (inactive) | 0.154 | -0.133 (inactive) | -0.367 (inactive) | 3.01 (inactive) | -0.443 (inactive) | 1.17 | -0.0131 | 0.125 | 0.442 | 1.32
CCCCCN1CC=CC23O[C@@H]4/C=C\CCCOC(=O)C4[C@H]2C(=O)N(C(C)CO)[C@@H]3C1=O (stereo not given in full) | 0.465 | -0.402 | -0.249 | 0.659 | -0.87 | -1.08 | 0.17 | -0.476 | 0.916 | -0.179 (inactive) | -0.917 | 0.194 (inactive) | -1.24 (inactive) | -1.43 (inactive) | -1.24 (inactive) | -0.783 | -0.128 | -3.18 | -2.48 | 0.0074
COC(=O)[C@@]1(Cc2ccc(OC)cc2)[C@H]2c3cc(C(=O)N(C)C)n(Cc4ccc(OC(F)(F)F)cc4)c3C[C@H]2CN1C(=O)c1ccccc1 | -0.399 | 0.299 | 1.14 | 0.808 | -0.295 | -0.555 | 0.517 | -0.878 | 0.0102 | 0.86 (inactive) | -0.223 | -2.6 (inactive) | 0.043 (inactive) | 4.4 (inactive) | 74 (active) | 0.539 | 0.185 | -0.178 | 0.555 | -0.955
C=CCC(OC(C)=O)[C@@H]1[C@@H](N(Cc2ccc(-c3ccccc3)cc2)C(=O)c2ccc(-c3ccccc3)cc2)c2cc(OCCCO)ccc2N1C(=O)c1ccc2ccccc2c1 (stereo not given in full) | -0.162 | 0.0751 | -0.138 | -0.239 | 0.707 | -0.193 | 0.657 | 0.476 | -0.094 | -0.424 (inactive) | 0.028 | 0.39 (inactive) | -0.0995 (inactive) | -0.23 (inactive) | 0.318 (inactive) | 0.485 | -0.101 | 0.0449 | -0.0178 | 0.255
CN(C)CCCCCCNC(=O)[C@@H]1C[C@@H]2C(=O)N3CCC[C@H]3C(=O)N2[C@@H]1c1cccc(OCCO)c1 | 2.58 | 1.23 | 0.338 | 0.552 | 1.37 | 1.58 | -0.17 | 1.48 | 1.1 | -0.138 (inactive) | 0.697 | -0.0705 (inactive) | 0.15 (inactive) | 0.151 (inactive) | 0.766 (inactive) | 0.656 | 1.06 | 1.99 | 1.43 | 1.54
